PINK1 modulator: PINK1 expression modulation; Potency, µM (highest dose often 76.6 µM), actives largely listed as activators; 410,000 compounds, 0.2% hits; PINK1 immunofluorescence, high-content cytometry, 24 h; active = well fitted activation curve with a large enough effect; inconclusive = small, poorly fitted or top-dose-only effect; cell line not stated here; also: nearly all actives have a fitted effect of over 65% in size
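Fluorescence from anti-PINK1 antibody, together with nuclear and cell stains, was scanned on a laser-scanning cytometer. Before staining, stable-line cells were incubated 24 hours with compounds at 5 concentrations; primary antibody 12 h at 10 degrees C.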
KB-V1 cytotox: KB-V1 MDR subline cytotoxicity; KB-V1 MDR cells viability, CellTiter-Glo, 72 h; Potency, µM (titrated, usually from 46.1 µM), actives largely listed as cytotoxic; 400,000 compounds, 3.4% hits; also: nearly all actives have a fitted effect of over 60% in size
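Compound-treated KB-V1 multidrug-resistant cells, 72 h, 37 degrees C; viability by CellTiter-Glo. Fitted qHTS curves give the values.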
MCF10A rerep: induces DNA re-replication in MCF 10a normal breast cells. MCF 10A DNA re-replication, Hoechst nuclear intensity, 48 h. Potency, µM (titrated, usually from 46.1 µM), most hits filed as activators. 350,000 compounds, 2.9% hits. AID 624296; also: nearly all actives have a fitted effect of over 50% in size
SW480 rerep: induces DNA re-replication in SW480 colon adenocarcinoma cells. SW480 DNA re-replication, Hoechst DNA content imaging, 48 h. Potency, µM (highest dose often 46.1 µM), actives largely listed as activators. 340,000 compounds, 1.8% hits. AID 624297; also: nearly all actives have a fitted effect of over 55% in size
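SW480 cells exposed to compounds for 48 hr at 37 C, 5% CO2, then Hoechst-stained 40 min. Nuclear DNA content imaged by fluorescence scanning (405 nm excitation, 500-530 nm emission); re-replication scored as increased high-intensity nuclei.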
KB-3-1 tox: KB-3-1 parental cell cytotoxicity; 400,000 compounds, 1.4% hits; Potency, µM (doses to about 46.1 µM), usual class: cytotoxic; AID 1347075; KB-3-1 viability, CellTiter-Glo ATP luminescence, 72 h; also: nearly all actives have a fitted effect of over 60% in size
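Cytotoxicity measured as CellTiter-Glo luminescence after 72 h at 37 C. Compound titrations were pinned onto drug-naive KB-3-1 parental adenocarcinoma cells grown in DMEM with 10% FBS, and normalized data fitted to concentration-response curves.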
Numbers stand for hits; – = inactive; ? = inconclusive; · = no result given; ! = not active in a repeat. In the library only some 6.7% were active in any assay of this set; here they are far more common. Unless noted, calls follow the shape of the dose curve; as a rule, active = well fitted curve in the direction sought with a large enough effect; inconclusive = small, poorly fitted or top-dose-only effect, or another doubt; inactive = no such curve, though single readings can be large; an effect the other way counts as inactive or inconclusive.

SMILES	PINK1 modulator	KB-V1 cytotox	MCF10A rerep	SW480 rerep	KB-3-1 tox
CCc1nnc(NC(=O)c2nc(S(=O)(=O)Cc3ccc(C)cc3)ncc2Cl)s1	–	?	1.3µM	–	16.4µM!
O=C1C(Nc2ccccc2)=C(NS(=O)(=O)c2ccccc2)C(=O)c2ccccc21	–	?	–	–	–
CCN1C(=O)/C(=C\N2CCN(C)CC2)SC1=S	–	–	–	–	–
O=C(NCc1nnc2n1CCN(Cc1ccc(C(F)(F)F)cc1)CC2)c1ccccn1	–	·	·	·	·
Cc1ccc(OCc2cc(C(=O)N3CCCC(C)C3)no2)cn1 (configuration not stated)	–	?	·	·	21µM
O=C(c1ccco1)N(CC1CCCO1)c1nc(-c2ccccc2)cs1 (configuration not stated)	–	23.1µM	?	–	?
COc1ccc(Cl)cc1NC(=O)c1cnc2sc(N3CCOCC3)nn2c1=O	–	·	·	·	·
CN(C)c1ccc(CC(=O)N2CCCC(c3cc(C(=O)Nc4ccc(F)c(Cl)c4)no3)C2)cc1 (configuration not stated)	–	20.6µM	·	·	?
NC1=NC(=O)C(=Cc2ccccc2)S1	–	–	–	–	–
O=C(CSc1nnc2c(n1)[nH]c1ccc(F)cc12)Nc1ccccc1F	–	–	–	–	–
N#CCC(=O)Nc1ccc(C(=O)OC(C(=O)Nc2cc(C(F)(F)F)ccc2Cl)c2ccccc2)cc1 (configuration not stated)	–	15µM	?	?	?
C/C(=N\NC(=O)c1cc(C2CC2)nc2ccccc12)c1ccc(C)s1	–	–	?	?	–
CCN(CC)S(=O)(=O)c1ccc(N2CCN(C)CC2)c(NC(=O)Nc2ccc(C)cc2)c1	–	–	12µM	–	–
O=C(/C=C/[C@H]1O[C@@H](n2ccc(=O)[nH]c2=O)[C@H](O)[C@@H]1O)NCc1ccc2c(c1)OCO2	–	–	·	·	–
Cn1c(-c2ccc(Cl)nc2)nc2cc(Cl)ccc21	–	?	–	–	–
COCC(=O)Nc1cc(C(=O)N2CC3CCCC2C3)c2c(c1)nc(-c1ccncc1)n2C (configuration not stated)	–	·	·	·	·
Clc1ccc(Br)c(-c2nc3ccccc3[nH]2)c1	–	–	·	·	–
CCc1ccc(Sc2cc(C(=O)NCc3ccccc3OC)c3ccccc3n2)cc1	–	?	·	·	–
CCOC(=O)C1=CN(Cc2ccc(OC)cc2)C=C(C(=O)OCC)C1c1cccs1	–	?	18µM	?	–
CCOC(=O)n1c(=O)n(Cc2ccccc2)c2ccccc21	–	?	–	–	–
COc1ccc2c(-c3cc4ccc(OCc5ccc(F)cc5)cc4oc3=O)cc(=O)oc2c1	–	8.2µM	1.8µM	–	7.3µM
COc1ccc(C(CNC(=O)c2ccc(S(=O)(=O)Nc3ccccc3OC)cc2)N2CCCC2)cc1 (configuration not stated)	–	–	–	–	–
CCOc1ccc(CCNC(=O)C(CC)n2nc(C)c3c(C)n(-c4ccccc4)nc3c2=O)cc1 (configuration not stated)	–	–	·	·	–
O=C1CC(c2cccc(Cl)c2)c2cc3c(cc2N1)CCC3 (configuration not stated)	–	8.2µM	–	–	–
CCCCCCC1CCC(C(=O)NC(CCSC)C(=O)NC(C(=O)OC)C(C)C)CC1 (configuration not stated)	–	–	7.3µM	–	–
SMILES	PINK1 modulator	KB-V1 cytotox	MCF10A rerep	SW480 rerep	KB-3-1 tox
COC(=O)c1ccc(C2NC(=S)N(c3ccccc3)C(C)=C2C(=O)Nc2ccccc2OC)cc1 (configuration not stated)	–	–	–	–	–
O=C(CCCCn1c(=O)[nH]c2ccsc2c1=O)NCCc1ccccc1	–	–	–	–	–
CCCCCC(O)(c1ccc(OCC)cc1)C(CN1CCOCC1)c1ccccc1 (configuration not stated)	?	?	?	25.9µM	?
CCC(=NN=C(CC)c1ccccc1O)c1ccccc1O	–	?	?	–	–
NC(=O)C1CCN(c2ccc3c(c2)S(=O)(=O)c2ccccc2C3=O)CC1	–	–	–	–	–
N#CC1=C(N)Oc2cc(N)ccc2C1C1CC=CCC1 (configuration not stated)	–	6.5µM	6.5µM	16µM	?
Cc1ccc(C(C)C)c(OCCNCc2ccccc2)c1	–	–	–	–	–
COc1ccc(Nc2nc(N)c(C(=O)c3ccc(OC)cc3)s2)cc1	–	?	?	4.1µM	1.3µM
O=S1(=O)CC(N2CCN(CCO)CC2)CN1Cc1cn(Cc2ccccc2C(F)(F)F)nn1 (configuration not stated)	–	–	·	·	–
COc1ccc(NC(=O)CSCC(=O)N(C)Cc2ccc(Cl)c(Cl)c2)cc1	–	–	–	–	–
N#Cc1cc2c(nc1SCC(=O)Nc1sc3c(c1C#N)CCC3)CCCCCC2	–	–	3.3µM	?	–
O=C(Nc1ccc(Cl)cc1)Nc1cccc2nsnc12	?	–	18.4µM	?	–
O=C(c1ccccc1)C(CCC(CN1CCOCC1)C(=O)c1ccccc1)CN1CCOCC1 (configuration not stated)	–	5.8µM	4.6µM	?	5.8µM
COc1ccccc1NC(=O)N1CCC(C(=O)c2ccc(F)cc2)CC1	–	21µM	–	–	–
